Screening data (PubChem)
KCNQ2 inh – inhibitors of rat KCNQ2 potassium channel; CHO-K1 KCNQ2, FluxOR thallium flux, 20 min; stronger effect = lower value; B-score at 10 µM; actives 1.1% (n = 310,000);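 active = fluorescence ratio B-score at most minus 3 library SDs, with starting brightness B-score within 2 library SDs, cut at about -5.5 in these data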
KCNQ2 pot – enhances the rat KCNQ2 potassium channel; O88943; AID 2239; actives 0.54% (n = 310,000); B-score at 10 µM; CHO-K1 KCNQ2, FluxOR thallium flux fluorescence; stronger effect = higher value;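 active = fluorescence ratio B-score at least 3 SD of library B-scores, with initial fluorescence B-score within 3 of them, cut at about 5.3 in these data; same plate scores as AID 2156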;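 note: B-score of peak minus minimum over baseline fluorescence ratio after K+ and Tl+ stimulus; positive B-score means potentiation of KCNQ2 with more thallium influx and brighter signal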
KCNQ2 inh conf – rat KCNQ2 channel inhibition, confirmatory screen; shares compounds with KCNQ2 inh; KCNQ2-expressing cells, thallium flux; stronger effect = lower value; activity change, negative = inhibition, % at 10 µM; actives 57% (n = 1,000);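 note: 0% = vehicle wells and values are ratio percent relative to vehicle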
KCNQ1 spec – human KCNQ1 activity in KCNQ2 inhibitor specificity screen; shares compounds with KCNQ2 inh; KCNQ1-expressing cells, FluxOR thallium flux fluorescence; stronger effect = lower value; activity change, negative = inhibition, % at 10 µM; actives 15% (n = 1,000);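 active = activity change at least 3 SD of negative controls below their mean in both duplicate wells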;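 note: CHO cells stably transfected with KCNQ1 and depolarized by potassium stimulus; peak minus minimum fluorescence over baseline after thallium addition; 0% = vehicle negative control and -100% = blank without thallium stimulus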
Target sequence (P51787 whole entry, looked up): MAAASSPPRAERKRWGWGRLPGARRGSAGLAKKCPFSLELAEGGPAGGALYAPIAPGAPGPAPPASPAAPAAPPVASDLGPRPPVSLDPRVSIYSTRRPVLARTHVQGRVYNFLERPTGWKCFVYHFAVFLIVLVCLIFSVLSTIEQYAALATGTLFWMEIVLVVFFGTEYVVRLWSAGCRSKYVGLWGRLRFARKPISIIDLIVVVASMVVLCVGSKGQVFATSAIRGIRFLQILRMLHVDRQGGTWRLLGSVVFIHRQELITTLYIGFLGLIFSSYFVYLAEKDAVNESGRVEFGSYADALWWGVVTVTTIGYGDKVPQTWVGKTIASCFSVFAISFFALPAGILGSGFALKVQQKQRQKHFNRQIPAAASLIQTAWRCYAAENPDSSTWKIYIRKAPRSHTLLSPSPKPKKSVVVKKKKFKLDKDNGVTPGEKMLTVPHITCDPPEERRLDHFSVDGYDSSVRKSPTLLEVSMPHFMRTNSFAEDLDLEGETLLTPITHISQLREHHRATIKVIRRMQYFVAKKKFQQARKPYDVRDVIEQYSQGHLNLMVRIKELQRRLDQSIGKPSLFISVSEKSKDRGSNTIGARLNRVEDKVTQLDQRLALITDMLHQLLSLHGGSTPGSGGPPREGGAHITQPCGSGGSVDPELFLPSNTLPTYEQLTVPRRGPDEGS
CHO Tl ctr – KCNQ2 inhibitor counter-screen hit in parental CHO cells. shares compounds with KCNQ2 inh. thallium flux counter-screen; stronger effect = lower value. activity change, % at 10 µM. actives 14% (n = 1,000);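 note: 0% = vehicle negative controls with stimulus buffer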
KCNQ2 inh confirm – blocks rat KCNQ2 current in automated patch clamp. shares compounds with KCNQ2 inh. KCNQ2-expressing cells. calls only at 10 µM. actives 49% (n = 550). AID 588531
* marks the source's active call; other numbers are inactive results; i = inactive; nt = not tested or not shown; + = active, no number. Most compounds without a hit are left out; they make up all but 1.6% or so of the library. Unless noted, the rule behind the calls is not given here.

SMILES	KCNQ2 inh	KCNQ2 pot	KCNQ2 inh conf	KCNQ1 spec	CHO Tl ctr	others
Cn1c(CSc2ncccn2)nnc1SCC(=O)N1CCCCCC1	i	0.82	nt	nt	nt
CCOC(=O)c1c(C)n(C)c2ccc(OCC(O)CNCCc3ccccc3)cc12 (stereo not given)	i	0.08	nt	nt	nt
CC(C)Oc1ccc(CCC(=O)NNC(=O)CCC(=O)O)cc1	i	nt	nt	nt	nt
CN(CC(=O)Nc1ccc(F)cc1)C(=O)COC(=O)COc1ccc(C#N)cc1	i	1.01	nt	nt	nt
C=CCn1c(=O)c(C(=O)NCCc2ccccc2)c(O)c2ccccc21	-6.86*	-6.86	i	i	i
CC(C)(CNC(=O)C1c2ccccc2-c2ccccc21)N1CCOCC1	i	nt	nt	nt	nt
Cc1c(CCOC(=O)CC23CC4CC(CC(C4)C2)C3)sc[n+]1CC(=O)c1ccccc1	-8.53*	-8.53	-19.5%*	i	i	KCNQ2 inh confirm=+
CC(/C=C1\SC(=S)N(NC(=O)c2ccccc2C)C1=O)=C\c1ccccc1	i	nt	nt	nt	nt
Nn1c(=S)[nH]c2sc3c(c2c1=O)CCCC3	i	0.24	nt	nt	nt
COc1ccc(CNC(=O)CN(C(=O)CCC(=O)Nc2nccs2)c2ccc(C)cc2)cc1	i	0.73	nt	nt	nt
O=C(CSc1nnc(C2CC2)n1CC1CCCO1)Nc1ccc(Cl)cc1 (stereo not given)	i	0.49	nt	nt	nt
O=S(=O)(NCCC1=CCCCC1)c1ccc(OC(F)(F)F)cc1	i	nt	nt	nt	nt
Cc1ccc(S(=O)(=O)NC(=O)NCCCN2CCOCC2)cc1	i	0.15	nt	nt	nt
CN1CCN(/C=C(\C#N)S(=O)(=O)c2ccc(Cl)cc2)CC1	i	nt	nt	nt	nt
CC(C)=CCc1cc2c(=O)c3c(O)c4c(cc3oc2c(O)c1O)OC(C)C4(C)C (stereo not given)	-8.55*	-8.55	i	i	i
COc1ccc(Cl)cc1NC(=S)NCCc1ccc(F)cc1	-8.68*	-8.68	-36.5%*	-34.0%*	-30.5%*	KCNQ2 inh confirm=+
COCCCNC(=O)C(=O)Nc1ccc2c(c1)N(S(=O)(=O)c1cccs1)CCC2	i	0.4	nt	nt	nt
CC1CCN(C(=O)Cn2c(=O)n(Cc3ccc4c(c3)OCO4)c(=O)c3ccccc32)CC1	-7.17*	-7.17	-31.0%*	i	i	KCNQ2 inh confirm=+
Cc1ccc(CN2CCN(/N=C/c3ccc(C(=O)O)cc3)CC2)c(C)c1	-7.33*	-7.33	-26.5%*	i	i	KCNQ2 inh confirm=+
Cc1cc(Cl)cc(C)c1OCCNCc1ccccc1	-6.92*	-6.92	i	i	i
Cc1cccc(OCC(=O)NCC(=O)N/N=C/c2c(C)[nH]c3ccccc23)c1	i	0.46	nt	nt	nt
O=S(=O)(NCc1csc(-c2cccs2)n1)c1cccs1	i	nt	nt	nt	nt
O=C(N/C(=C\c1ccccc1)C(=O)N1CCCCC1)c1ccco1	i	0.11	nt	nt	nt
O=C(NC1CCCCC1)N(Cc1ccccc1)Cc1ccco1	-8.08*	-8.08	i	i	i
Cc1cc(NC(=O)CSc2cn(CC(=O)N(C(C)C)C(C)C)c3ccccc23)no1	i	nt	nt	nt	nt
SMILES	KCNQ2 inh	KCNQ2 pot	KCNQ2 inh conf	KCNQ1 spec	CHO Tl ctr	others
O=C(O)Cc1coc2cc3c(cc12)CCC3	i	nt	nt	nt	nt
Cc1[nH]c2ccccc2c1C(=O)C(=O)NCc1ccncc1	i	0.02	nt	nt	nt
CN(C)S(=O)(=O)c1cccc(NC(=O)c2ccc(OC(F)(F)F)cc2)c1	i	2.49	nt	nt	nt
COc1ccc([N+](=O)[O-])c(S(=O)(=O)c2ccc(Cl)cc2)n1	-9.9*	-9.9	-32.0%*	-28.5%*	-22.5%*	KCNQ2 inh confirm=+
COc1ccccc1NC(=O)CN(Cc1ccco1)C(=O)c1ccc(=O)[nH]c1	i	nt	nt	nt	nt
Cc1ccc(S(C)(=O)=O)cc1C(=O)NC(C)C1CC2CCC1C2 (stereo not given)	i	0.22	nt	nt	nt
COc1cccc2[nH]c3c(N4CCN(Cc5ccc6c(c5)OCO6)CC4)ncnc3c12	i	1.12	nt	nt	nt
CC1Cc2ccccc2N1C(=O)CNc1ccccc1N1CCCCC1 (stereo not given)	-8.36*	-8.36	i	i	i
CCOc1ccc(C(=O)NCc2ccco2)cc1Cl	i	0.22	nt	nt	nt
CC1CN(C(=O)c2cc(-c3ccc(Cl)s3)nc3ccccc23)CC(C)O1 (stereo not given)	-8.53*	-8.53	-33.0%*	i	i	KCNQ2 inh confirm=+
CCOC(=O)C(CSCC(=O)c1ccc(Cl)cc1Cl)NC(=O)OC(C)(C)C (stereo not given)	-7.65*	-7.65	-27.5%*	i	i	KCNQ2 inh confirm=+
CCOc1ccccc1CNCc1ccc(F)cc1	i	1.61	nt	nt	nt
Cc1cccc(Oc2cc(NC(=O)c3ccccc3)cc([N+](=O)[O-])c2)c1	-7.32*	-7.32	i	i	i
Cc1ccc(N2CCN(c3ncccc3[N+](=O)[O-])CC2)c(C)c1	i	nt	nt	nt	nt
Cc1ccc(-c2cc(C(=O)N3CCCCC3)c3ccccc3n2)cc1C	-9.31*	-9.31	-36.5%*	i	i	KCNQ2 inh confirm=+
O=S(=O)(NCCOc1ccccc1Cl)c1ccc2oc3ccccc3c2c1	-6.78*	-6.78	i	i	i
Cc1cccc(-c2cc3nc(-c4ccccc4)cc(N4CCC5(CC4)OCCO5)n3n2)c1	-8.13*	-8.13	-30.0%*	i	i	KCNQ2 inh confirm=i
COc1ccccc1C(=O)Nc1c(-c2ccccc2)nc2ccccn12	-7.32*	-7.32	i	i	i
COC(=O)C1=C(C(=O)OC)SC(=C2C(=S)C(C)(C)N(C(=O)C(C)C)c3ccccc32)S1	i	nt	nt	nt	nt
Cc1nnc(SCC(=O)Nc2cccc(Cl)c2)n1CC1CCCO1 (stereo not given)	i	0.67	nt	nt	nt
CCN(CCNC(=O)C1CCN(Cc2nc(-c3cccc(Cl)c3)oc2C)CC1)c1ccccc1	-12.4*	-12.4	-26.5%*	i	i	KCNQ2 inh confirm=i
O=[N+]([O-])c1cccc(/C=N\N2CCN(Cc3ccccc3Cl)CC2)c1	-7.26*	-7.26	i	i	i
Cc1cccc(-c2nc(CN3CCCC(C(=O)NC4CCCCCC4)C3)c(C)o2)c1 (stereo not given)	-9.66*	-9.66	-27.5%*	i	i	KCNQ2 inh confirm=+
Nc1[nH]n2c(=O)cc(-c3ccccc3)nc2c1N=Nc1ccc(S(N)(=O)=O)cc1	i	1.36	nt	nt	nt
CN(CC(=O)Nc1ccc(F)cc1Cl)Cc1cccs1	i	nt	nt	nt	nt
COc1cc(C)nc(OCCNC(=O)COc2ccc(Cl)cc2C)n1	-7.52*	-7.52	i	i	i
COc1ccc(/C=N/NC(=S)SC)cc1OC	i	0.18	nt	nt	nt
O=C(/C=C/c1ccc2c(c1)OCO2)NCCSCc1cccc(Cl)c1	i	nt	nt	nt	nt
COc1cc2ccc3c(CCN(C)C)cc(OC)c(OC)c3c2cc1OC	i	1.34	nt	nt	nt
CSc1nc(C)c(C(=O)C[n+]2ccccc2)cc1C#N	i	nt	nt	nt	nt
